Source: PubChem BioAssay (NCI)
Where “and” joins values, the source holds several entries; their conditions need not be identical. Identical values can stand only once. Compounds without any hit were thinned out: in the full panel of roughly 79,000, 15% have a hit. More than one record can exist for a structure, and the calls need not agree. Calls of active or inactive are those of the source. Cut-off read from the data, not from the text of the source: active = growth inhibition above about 70%; inactive = the rest.

Key:
[1] = NCI Yeast Anticancer Drug Screen. Data for the rad50 strain (AID 155);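 note: 0% = growth of vehicle-only cultures of the same strain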; conditions: S. cerevisiae rad50 strain growth inhibition, stronger effect = higher value
Procedure, shortened: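 Genetically altered yeast (DNA repair pathway); compound treatment; growth inhibition vs vehicle ctrl.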

[2] = NCI Yeast Anticancer Drug Screen. Data for the mec2-1 strain (AID 157); conditions: S. cerevisiae mec2-1 strain, stronger effect = higher value
Procedure, shortened: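 Compounds were applied to mec2-1 yeast cells. Their growth was then compared with that of vehicle-treated cultures to give growth inhibition.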

[3] = NCI Yeast Anticancer Drug Screen. Data for the sgs1 mgt1 strain (AID 161);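 note: 0% = growth of cultures given vehicle only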; conditions: S. cerevisiae sgs1 mgt1 strain, stronger effect = higher value
Procedure, shortened: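 This yeast growth screen uses a strain with defined DNA-repair lesions; compound-treated growth is compared with vehicle-treated growth.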

[4] = NCI Yeast Anticancer Drug Screen. Data for the cln2 rad14 strain (AID 165);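 note: 0% = growth equal to vehicle treated cultures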; conditions: S. cerevisiae cln2 rad14 strain, stronger effect = higher value
Procedure, shortened: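 Strain: cln2 rad14 yeast, altered in cell cycle control and DNA damage repair. Read-out: growth inhibition vs vehicle.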

[5] = NCI Yeast Anticancer Drug Screen. Data for the bub3 strain (AID 167); conditions: S. cerevisiae bub3 mutant strain, stronger effect = higher value
Procedure, shortened: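 Yeast carrying a defined mutation is treated with each compound, and growth is compared with that of vehicle-exposed cells to give inhibition.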

[6] = NCI Yeast Anticancer Drug Screen. Data for the mlh1 rad18 strain (AID 175); conditions: S. cerevisiae mlh1 rad18 strain growth inhibition, stronger effect = higher value
Procedure, shortened: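 A repair-deficient yeast strain is exposed to test compound, and growth is scored relative to vehicle-treated controls.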

[7] = at 5.0 µM (retest, dose inferred, filed as 0.5)
[8] = at 50.0 µM (retest, dose inferred, filed as 5.0)

SMILES	growth inhibition [1, 7]	growth inhibition [1, 8]	growth inhibition ([1]; at 50.0 µM)	growth inhibition [2, 7]	growth inhibition [2, 8]	growth inhibition ([2]; at 50.0 µM)	growth inhibition [3, 7]	growth inhibition [3, 8]	growth inhibition ([3]; at 50.0 µM)	growth inhibition [4, 7]	growth inhibition [4, 8]	growth inhibition ([4]; at 50.0 µM)	growth inhibition [5, 7]	growth inhibition [5, 8]	growth inhibition ([5]; at 50.0 µM)	growth inhibition [6, 7]	growth inhibition [6, 8]	growth inhibition ([6]; at 50.0 µM)
CC12CCC3c4ccc(O)cc4CCC3C1CCC2S (stereo not drawn)	-4% (inactive)	96% (active)	-7.35% (inactive) and 96.5% (active)	-31% (inactive)	97% (active)	-1.65% (inactive) and 49.3% (inactive)	-19% (inactive)	97% (active)	-2.95% (inactive) and 52.2% (inactive)	-3% (inactive)	96% (active)	-5.3% (inactive) and 94.8% (active)	-9% (inactive)	97% (active)	0.75% (inactive) and 98.1% (active)	-26% (inactive)	95% (active)	-2.3% (inactive) and 96.3% (active)
CC(=O)OC1COC(n2c(N)c(C#N)c(-c3ccccc3)c(C#N)c2=S)C(OC(C)=O)C1OC(C)=O (stereo not drawn)	-10% (inactive) and 1% (inactive)	3% (inactive) and 74% (active)	25.8% (inactive) and 46% (inactive)	-12% (inactive) and 1% (inactive)	3% (inactive) and 57% (inactive)	16.4% (inactive) and 40.7% (inactive)	-7% (inactive) and 2% (inactive)	16% (inactive) and 48% (inactive)	73.2% (active) and 65% (inactive)	-18% (inactive) and 1% (inactive)	-17% (inactive) and 61% (inactive)	-6.15% (inactive) and 14.3% (inactive)	-11% (inactive) and 4% (inactive)	-33% (inactive) and 79% (active)	35.7% (inactive) and 4.05% (inactive)	-7% (inactive) and -2% (inactive)	8% (inactive) and 73% (active)	62.9% (inactive) and 56.9% (inactive)
CCCCCCCCCCCCCCCCCCOCC(COP(=O)([O-])OCC[N+](C)(C)C)OC (stereo not drawn)	-16% (inactive)	-9% (inactive)	90% (active) and 20.7% (inactive)	-4% (inactive)	-28% (inactive)	91.4% (active) and -4.35% (inactive)	-13% (inactive)	-14% (inactive)	91.5% (active) and -31.4% (inactive)	-1% (inactive)	-46% (inactive)	88.2% (active) and 9.5% (inactive)	-16% (inactive)	-28% (inactive)	90.5% (active) and -7.55% (inactive)	-59% (inactive)	-88% (inactive)	-1.25% (inactive) and -47% (inactive)
N#CC1Sc2ccccc2N1C(=O)OCc1ccccc1 (stereo not drawn)	7% (inactive)	86% (active)	90.1% (active)	4% (inactive)	86% (active)	86.8% (active)	11% (inactive)	89% (active)	94% (active)	11% (inactive)	82% (active)	81.2% (active)	20% (inactive)	91% (active)	93.5% (active)	9% (inactive)	90% (active)	91.8% (active)
CCCCCCCCCCCCOS(=O)(=O)O	-6% (inactive)	29% (inactive)	-13.1% (inactive) and 99% (active) and 25.1% (inactive)	-12% (inactive)	2% (inactive)	-36.6% (inactive) and 98.2% (active) and 32.4% (inactive)	-5% (inactive)	28% (inactive)	6.3% (inactive) and 97% (active) and 36.8% (inactive)	0% (inactive)	36% (inactive)	1% (inactive) and 98.4% (active) and 7.2% (inactive)	-17% (inactive)	-20% (inactive)	-29.6% (inactive) and 97% (active) and 23.4% (inactive)	-17% (inactive)	29% (inactive)	-2.05% (inactive) and 98.2% (active) and 55.9% (inactive)
CCOC(=O)/C(C#N)=C\c1ccc([N+](=O)[O-])o1	15% (inactive)	98% (active)	-8.25% (inactive) and 99% (active)	12% (inactive)	99% (active)	-12.1% (inactive) and 99.3% (active)	8% (inactive)	99% (active)	-20.9% (inactive) and 99.3% (active)	4% (inactive)	98% (active)	19.1% (inactive) and 99% (active)	12% (inactive)	99% (active)	-13.4% (inactive) and 99.2% (active)	16% (inactive)	99% (active)	-16.9% (inactive) and 99% (active)
